Where a name gives a salt, the structure may show the parent alone.

The subject of this test is Escherichia coli IAI1. Briefly: growth (OD595) fold change vs plate DMSO controls (fold change (ratio)); higher = more growth. The note with it: incubation time: 27 h, anaerobic, 37 °C. An outline of the steps:
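Absorbance at 595 nm was read after shaking the anaerobic mGAM cultures, which had grown in 96-well plates for 27 h at 37 °C. After blank subtraction and background correction against 20 µM compound solutions in water, a calibration factor of 5 gave OD values. Growth is the fold change against the median of the plate's DMSO controls. Values are the mean of 2 biological replicates, with fold changes above 1.5 set to NA.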
For the molecule `CC(N)(Cc1ccc(O)c(O)c1)C(=O)O` (stereo not given) [(L) Methyldopa] (20 µM), the growth is 0.99.
Then `CN[C@@H]1[C@H](O[C@H]2[C@H](O[C@H]3[C@H](O)[C@@H](O)[C@H](N=C(N)N)[C@@H](O)[C@@H]3N=C(N)N)O[C@@H](C)[C@]2(O)C=O)O[C@@H](CO)[C@H](O)[C@H]1O` [Streptomycin sulfate] (20 µM), with 0.989; and `CCOC(=O)c1ccc(OC(=O)CCCCCNC(=N)N)cc1` [Gabexate mesilate] (20 µM), with 1.
Consider `NS(=O)(=O)c1cc(C(=O)O)c(NCc2ccco2)cc1Cl` [Furosemide] (20 µM), for which the growth was found to be 1.01.
For the molecule `CC(C)(Oc1ccc(Cl)cc1)C(=O)O` [Clofibric acid] (20 µM), the growth came to 0.983.
On to `Cc1ccc(C(C)NC(=O)[C@@H](NC(=O)OC(C)C)C(C)C)cc1` (stereo not given in full) (20 µM), for which the growth is 1.02.
Then `COC(c1ccccc1)(c1ccccc1)[C@H](Oc1nc(C)cc(C)n1)C(=O)O` [Ambrisentan] (20 µM), with 1.2; and `CN1CCN(CCCN2c3ccccc3Sc3ccc(C(F)(F)F)cc32)CC1` [Trifluoperazine dihydrochloride] (20 µM), with 1.08.
Then `C[N+](C)(CCOc1ccccc1)Cc1ccccc1.O=C([O-])c1cc2ccccc2cc1O` [Bephenium hydroxynaphthoate] (20 µM), with 0.99; and `c1ccc2cc3c(ccc4ccccc43)cc2c1` [Benz[a]anthracene] (20 µM), with 0.981.
For the molecule `C[C@H]1C[C@H]2[C@@H]3CCC4=CC(=O)C=C[C@]4(C)[C@@]3(F)[C@@H](O)C[C@]2(C)[C@@]1(O)C(=O)CO` [Betamethasone] (20 µM), the growth stood at 1.02.
Then `NC[C@H]1O[C@H](O[C@H]2[C@H](O[C@@H]3O[C@H](CO)[C@@H](O)[C@H]3O)[C@@H](O)[C@H](N)C[C@@H]2N)[C@H](N)[C@@H](O)[C@@H]1O` [Ribostamycin sulfate salt] (20 µM), with 1.04.
Then `CCOC(=O)C1=C[C@]2(CC)CCCN3CCc4c(n1c1ccccc41)[C@@H]32` [Vinpocetine] (20 µM), with 0.979.
Then `CCOC1O[C@H]([C@@H](COCc2ccccc2)OCc2ccccc2)[C@H](OCc2ccccc2)[C@H]1O` (stereo not given in full) [Tribenoside] (20 µM), with 0.959.
Turning to `NCCCC[C@H](N[C@@H](CCc1ccccc1)C(=O)O)C(=O)N1CCC[C@H]1C(=O)O` [Lisinopril] (20 µM), the growth is 1.03.
As for `CC(C)(C)NC[C@H](O)c1ccc(O)c(CO)c1` [Levalbuterol hydrochloride] (20 µM), the growth was determined as 0.976.
With `O=C(CCCl)NCc1ccccc1` [Beclamide] (20 µM), the growth was found to be 1.02.
Turning to `Cc1onc(-c2ccccc2Cl)c1C(=O)N[C@@H]1C(=O)N2[C@@H]1SC(C)(C)[C@@H]2C(=O)O` [Cloxacillin sodium salt] (20 µM), the growth was found to be 1.02.
Then `CCN1CCCC1CNC(=O)c1cc(S(N)(=O)=O)ccc1OC` (stereo not given) [Sulpiride] (20 µM), with 1; and `CCOc1ccc(NC(N)=O)cc1` [(4-Ethoxyphenyl)urea] (50 µM), with 0.949; and `O=C1OC(CN2CCOCC2)CN1/N=C/c1ccc([N+](=O)[O-])o1` (stereo not given) [Furaltadone hydrochloride] (20 µM), with 1.04.
Then `Cc1cc(N)c2ccccc2[n+]1CCCCCCCCCC[n+]1c(C)cc(N)c2ccccc21` [Dequalinium dichloride] (20 µM), with 0.99; and `Cc1ccc(C(=O)c2ccc(CC(=O)O)n2C)cc1` [Tolmetin sodium salt dihydrate] (20 µM), with 0.976.
Then `CCCSc1nc(N[C@@H]2C[C@H]2c2ccc(F)c(F)c2)c2nnn([C@@H]3C[C@H](OCCO)[C@@H](O)[C@H]3O)c2n1` [Ticagrelor] (20 µM), with 0.999; and `CNc1ncnc2c1ncn2[C@@H]1O[C@H](CO)[C@@H](O)[C@H]1O` [N6-methyladenosine] (20 µM), with 0.994; and `Cc1c(N(C)CS(=O)(=O)O)c(=O)n(-c2ccccc2)n1C` [Dipyrone sodium salt] (20 µM), with 1.14.
Consider `CN(c1nccc(=O)[nH]1)C1CCN(c2nc3ccccc3n2Cc2ccc(F)cc2)CC1` [Mizolastine] (20 µM), for which the growth amounted to 1.02.
`CC(CN(C)C)C(C)(O)Cc1ccc(Cl)cc1` (stereo not given) [Clobutinol hydrochloride] (20 µM): the growth was 1.01.
On to `Oc1c(Cl)cc(Cl)c2cccnc12` [Chloroxine] (20 µM), for which the growth worked out at 0.966.
Turning to `CC(=O)OCC(=O)[C@@]1(O)CC[C@H]2[C@@H]3CCC4=CC(=O)CC[C@]4(C)[C@@]3(F)[C@@H](O)C[C@@]21C` [Fludrocortisone acetate] (20 µM), the growth came out at 1.09.

These data come from the supplement of paper PMC12494721.
